The text below walks through data of PubChem BioAssay (NCATS).

Test [1] in a line: Drug repurposing screens with cells derived from glioblastoma tumor samples (AID 1345199). Further: nearly all actives have a fitted effect of over 40% in size. Further: potency means the concentration at half of the fitted maximal effect. On activity, negative = cell killing: on the % scale 0 is the no-effect control and ±100 the full control effect. To be noted: GBM patient neurospheres viability, ATP luminescence, 48 h. Summed up:
(§1)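 Primary testing used CD133+ neurospheres from four GBM patients, seven concentrations, 48 h exposure and ATP-based viability; confirmation added three slower-growing patient lines.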

The next test deals with astro (control astrocytes). Described as above. To be noted: viability, ATP luminescence, 48 h; series mostly up to 45.9 µM. The method in brief: as §1
The target in test [2] is Nuclear receptor subfamily 1 group I member 2 (Rattus norvegicus) (UniProt Q9R1A7). The test is described as follows: qHTS assay for small molecule activators of the rat pregnane X receptor (rPXR) signaling pathway (AID 651751; call rule not given here; further: 0% is about no effect). To be noted: rPXR reporter cells, luciferase (One-Glo), 24 h. Background: In qHTS, concentration-response curves come from the screen itself.
Test [3] in a line: qHTS assay for small molecule activators of the human pregnane X receptor (PXR) signaling pathway (AID 720659; call rule not given here; further: 0% is about no effect). The settings on record: DPX-2 HepG2 CYP3A4-luciferase, 24 h; series mostly up to 92.3 µM.
The mark [4] stands for this setting: at 20 µM (top of the series), tumour line C.
[5] abbreviates: at 21.2 µM (top of the series), tumour line B.
Where [6] appears, read: at 21.2 µM (top of the series), tumour line D.
[7] abbreviates: at 45.9 µM (top of the series), tumour line B.
The mark [8] stands for this setting: at 45.9 µM (top of the series), tumour line D.
Setting [9] is: at 46.1 µM (top of the series), tumour line C.
The mark [10] stands for this setting: at 46 µM (top of the series), tumour line A.

“And” between values parts separate entries of the source, which are not always exact repeats. Identical values can stand only once. A number with no mark means an inactive call. Records with an inconclusive call do not appear. The source made the active and inactive calls. Unless noted, the call rests on the fitted dose curve; in most records, active means well fitted inhibition curve with a large enough effect; inconclusive means small, poorly fitted or top-dose-only effect; inactive means flat fitted curve, though single readings scatter.

Sequence of Nuclear receptor subfamily 1 group I member 2 (Rattus norvegicus) (Q9R1A7 whole entry, looked up): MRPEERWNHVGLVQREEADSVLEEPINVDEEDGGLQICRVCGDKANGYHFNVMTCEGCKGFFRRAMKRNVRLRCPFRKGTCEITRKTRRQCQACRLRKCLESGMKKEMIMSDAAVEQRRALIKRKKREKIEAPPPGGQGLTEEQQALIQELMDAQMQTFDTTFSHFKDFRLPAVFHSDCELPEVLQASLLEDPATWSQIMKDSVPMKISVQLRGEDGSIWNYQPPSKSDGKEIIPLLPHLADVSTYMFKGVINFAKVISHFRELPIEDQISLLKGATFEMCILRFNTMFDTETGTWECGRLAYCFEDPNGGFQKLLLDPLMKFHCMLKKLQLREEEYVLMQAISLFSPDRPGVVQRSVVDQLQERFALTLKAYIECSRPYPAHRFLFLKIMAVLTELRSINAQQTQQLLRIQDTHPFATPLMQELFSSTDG

In the case of `CCOC(=O)Oc1c(OC)cc(C(=O)O[C@@H]2C[C@@H]3CN4CCc5c([nH]c6cc(OC)ccc56)[C@H]4C[C@@H]3[C@H](C(=O)OC)[C@H]2OC)cc1OC`, the activity, negative = cell killing in test [1] (setting [4]) was -3.41%; in test [1] (setting [5]) it was -4.13%; in test [1] (setting [6]) it was -4.51%. For the same molecule, the Potency in test [1] (tumour line A) is 5.62 µM (active). In the test with astro, the Potency result was “inactive”.

As to `CC(C)CCCCCCc1ccc(O)cc1`, the activity, negative = cell killing in test [1] (setting [7]) is -21.6%; in test [1] (setting [8]) it was -27.3%; in test [1] (setting [9]), -24.2%. In addition, the Potency in test [1] (tumour line A) is 22.4 µM (active). Moreover, the Potency entry in the test with astro was “inactive”. Moreover, in test [2], the max response was -1.23%.

Take `CC[C@H]1OC(=O)C[C@@H](O)[C@H](C)[C@@H](O[C@@H]2O[C@H](C)[C@@H](O[C@H]3C[C@@](C)(O)[C@@H](O)[C@H](C)O3)[C@H](N(C)C)[C@H]2O)[C@@H](CC=O)C[C@@H](C)C(=O)/C=C/C(C)=C/[C@@H]1CO[C@@H]1O[C@H](C)[C@@H](O)[C@@H](OC)[C@H]1OC`: the activity, negative = cell killing in test [1] (setting [7]) is -18.4% and -8.3%; in test [1] (setting [8]), -0.155% and -17.6%; in test [1] (setting [10]), -15.7%; in test [1] (setting [9]), -3.5% and -16.4%. In addition, in the test with astro, the Potency result was “inactive”.

In the case of `CC1=CCC2CC1C2(C)C` (centres undefined), the activity, negative = cell killing is -2.1% in test [1] (setting [7]), 2.05% in test [1] (setting [8]), -19.4% in test [1] (setting [10]) and 11.1% in test [1] (setting [9]). Also, in the test on astro, the Potency result is “inactive”. In test [2], the max response is 1.07%. Also, the call in test [3] was inactive.

On to `NCCN`, for which the activity, negative = cell killing in test [1] (setting [7]) was -1.66%; in test [1] (setting [8]), -17.5%; in test [1] (setting [10]), -28.2%; in test [1] (setting [9]) it was 1.75%. The Potency entry with astro was “inactive”. Besides, the max response in test [2] is 4.88%. The molecule was called inactive in test [3].

As for `CCCCC(CC)COS(=O)(=O)O` (centres undefined), the activity, negative = cell killing in test [1] (setting [7]) was -6.03%; in test [1] (setting [8]), -2.06%; in test [1] (setting [10]) it was -18.8%; in test [1] (setting [9]), -4.44%. The Potency entry in the test with astro is “inactive”. For the same molecule, the max response in test [2] is 0.915%. The outcome in test [3] was inactive.

`Nc1nccs1`: the activity, negative = cell killing in test [1] (setting [7]) was -17.5%; in test [1] (setting [8]) it was -10.5%; in test [1] (setting [10]), -20.4%; in test [1] (setting [9]), -24.6%. Further, in the test with astro, the Potency entry was “inactive”. Further, the max response in test [2] was -2.21%. The outcome in test [3] was inactive.

As for `O=P(O)(O)O`, the activity, negative = cell killing in test [1] (setting [7]) is 9.14%; in test [1] (setting [8]), -2.27%; in test [1] (setting [10]) it was -6.51%; in test [1] (setting [9]), 0.794%. The Potency entry in the test with astro is “inactive”. The max response in test [2] was -0.433%. The call in test [3] was inactive.

Turning to `CC[C@H](CC[C@@H](C)[C@H]1CC[C@H]2[C@@H]3CC=C4C[C@@H](O)CC[C@]4(C)[C@H]3CC[C@]12C)C(C)C`, the activity, negative = cell killing in test [1] (setting [7]) is -10.4%; in test [1] (setting [8]), -2.23%; in test [1] (setting [10]) it was -16.4%; in test [1] (setting [9]), -13.1%. Moreover, in the test with astro, the Potency entry was “inactive”.

Turning to `CCOC(C)OCC`, the activity, negative = cell killing in test [1] (setting [7]) was -4.71%; in test [1] (setting [8]), -10.7%; in test [1] (setting [10]), -12.1%; in test [1] (setting [9]), -14.4%. The Potency entry with astro is “inactive”. For the same molecule, the max response in test [2] was 0.058%. The molecule was classed as inactive in test [3].

As for `Nc1ncnc2c1ncn2[C@H]1CC[C@@H](CO)O1`, the activity, negative = cell killing in test [1] (setting [7]) is -7.29%; in test [1] (setting [8]) it was -3.43%; in test [1] (setting [10]), -28.3%; in test [1] (setting [9]) it was -20.8%. Further, the Potency entry with astro is “inactive”. Also, in test [2], the max response is -2.84% and -0.199%. For the same molecule, in test [3], the molecule was classed as inactive.

Consider `COc1cc(S(C)=O)ccc1-c1nc2ncccc2[nH]1` (centres undefined), for which the activity, negative = cell killing in test [1] (setting [7]) was -1.29%; in test [1] (setting [8]) it was -12%; in test [1] (setting [9]) it was -12.6%. Also, the Potency entry in the test with astro was “inactive”.

With `CC(C)[C@@H]1CC[C@@H](C)C[C@H]1O`, the activity, negative = cell killing was -7.27% in test [1] (setting [7]), 3.66% in test [1] (setting [8]), -18.1% in test [1] (setting [10]) and -14.4% in test [1] (setting [9]). Moreover, the Potency result with astro is “inactive”. For the same molecule, in test [2], the max response is -1.32%. In addition, the molecule was classed as inactive in test [3].

`Cn1nnnc1SCC1=C(C(=O)O)N2C(=O)[C@@H](NC(=O)[C@H](O)c3ccccc3)[C@H]2SC1`: the activity, negative = cell killing in test [1] (setting [4]) was -9.7%; in test [1] (setting [5]) it was -12.5%; in test [1] (setting [6]), -10.9%. For the same molecule, in the test with astro, the Potency entry is “inactive”.

As to `CC1CCCCN1CCCOC(=O)c1ccccc1` (centres undefined), the results for the activity, negative = cell killing in test [1] (setting [7]), in test [1] (setting [8]) and in test [1] (setting [9]) were -12.2%, -13.7% and -1.82%, respectively. For the same molecule, the Potency entry in the test on astro was “inactive”.

With `Cc1ccc(C(C)(C)c2ccc(C)cc2)cc1`, the activity, negative = cell killing in test [1] (setting [7]) was -5.24%; in test [1] (setting [8]) it was -1.07%; in test [1] (setting [9]), -10.1%. Moreover, the Potency result in the test with astro was “inactive”.

As for `CNCC(=O)N[C@@H](CCCN=C(N)N)C(=O)N[C@H](C(=O)N[C@@H](Cc1ccc(O)cc1)C(=O)N[C@H](C(=O)N[C@@H](Cc1cnc[nH]1)C(=O)N1CCC[C@H]1C(=O)N[C@@H](C)C(=O)O)C(C)C)C(C)C`, the results for the activity, negative = cell killing in test [1] (setting [7]), in test [1] (setting [8]) and in test [1] (setting [9]) were -7.12%, -7.19% and -6.49%, respectively. Further, the Potency entry in the test with astro was “inactive”.

Turning to `NC(=O)c1cc[n+](CC2=C(C(=O)O)N3C(=O)[C@@H](NC(=O)C(c4ccccc4)S(=O)(=O)[O-])[C@H]3SC2)cc1` (some centres undefined), the activity, negative = cell killing in test [1] (setting [4]) was 7.27%; in test [1] (setting [5]), -0.0366%; in test [1] (setting [6]), -7.97%. Further, in the test with astro, the Potency entry was “inactive”.

Consider `CCN(CC)CCOc1ccccc1OC`, for which the activity, negative = cell killing in test [1] (setting [7]) is 5.43%; in test [1] (setting [8]), -13.8%; in test [1] (setting [9]), -28.2%. Besides, in the test with astro, the Potency result was “inactive”.

As for `O=C(CCCN1CCC(C(=O)c2ccc(F)cc2)CC1)c1ccc(F)cc1`, the figures for the activity, negative = cell killing in test [1] (setting [7]) and in test [1] (setting [9]) were -22% and -4.95%, respectively. Moreover, in test [1] (tumour line A), the Potency is 8.91 µM (active). In addition, the Potency entry in the test on astro is “inactive”.

On to `c1ccc2c(c1)OCC(CN1CCCCC1)O2` (centres undefined), for which the values for the activity, negative = cell killing in test [1] (setting [7]), in test [1] (setting [8]) and in test [1] (setting [9]) were 0.315%, -10.7% and -13%, respectively. The Potency entry with astro is “inactive”.

Turning to `C=CC1=C(C(=O)O)N2C(=O)[C@@H](NC(=O)/C(=N/OCC(=O)O)c3csc(N)n3)[C@H]2SC1` (stereo in doubt), the activity, negative = cell killing in test [1] (setting [4]) is 2.81%; in test [1] (setting [5]) it was -6.13%; in test [1] (setting [6]), -19.8%. Further, the Potency result with astro was “inactive”.

Regarding `CC1CC(O)CC(C)(C)C1` (centres undefined), the figures for the activity, negative = cell killing in test [1] (setting [7]), in test [1] (setting [8]) and in test [1] (setting [9]) were -5.77%, -9.42% and -22%, respectively. In addition, the Potency entry with astro is “inactive”.

`O=S(=O)(O)CCCS(=O)(=O)O`: the activity, negative = cell killing in test [1] (setting [7]) is -8.81%; in test [1] (setting [8]), -10.4%; in test [1] (setting [9]) it was -13.4%. Further, the Potency result in the test on astro is “inactive”.

On to `CC(=O)[C@H]1CC[C@H]2[C@@H]3C=CC4=CC(=O)CC[C@@]4(C)[C@H]3CC[C@]12C`, for which the activity, negative = cell killing in test [1] (setting [4]) is -18.4%; in test [1] (setting [5]), -29%. In test [1] (tumour line A), the Potency was 3.55 µM (active). Moreover, in the test on astro, the Potency result is “inactive”.
